Screens deposited in PubChem BioAssay by National Center for Advancing Translational Sciences (NCATS).
HT1080 IDH1KD tx = qHTS for induction of synthetic lethality in tumor cells producing 2HG: qHTS for the HT-1080-IDH1KD cell line | actives 2% (n = 360,000) | HT-1080 IDH1 knockdown viability, ATP luminescence, 48 h | Potency, µM (doses to about 46.1 µM), for the others: top-dose activity, negative = toxicity, usual class: cytotoxic;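 also: potency is read from the fitted curve at half-maximal effect; 0% = DMSO wells and -100% = cell-free medium wells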
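CellTiter-Glo luminescence after 48 h compound exposure at 37 degrees C of IDH1-knockdown HT-1080 cells in 5% FBS RPMI. %Activity scaled between DMSO wells and cell-free media wells, with curves fitted and assigned curve classes.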
HT1080-NT tox = qHTS for induction of synthetic lethality in tumor cells producing 2HG: qHTS for the HT-1080-NT fibrosarcoma cell line; Potency, µM (series often up to 46.1 µM), without a hit: top-dose activity, negative = less viability, most hits filed as cytotoxic; AID 686970, 2013; HT-1080-NT fibrosarcoma viability, CellTiter-Glo ATP luminescence, 48 h; actives 1.6% (n = 360,000);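 also: NT is the 2HG producing partner of a matched IDH1 knockdown line; potency is read from the fitted curve at half-maximal effect; 0% = DMSO-treated cells and -100% = media-only wells without cells; nearly all actives have a fitted effect of over 55% in size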
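Viability of the 2HG-overproducing fibrosarcoma line after 48 hours of compound exposure at 37 degrees C was determined by luminescence with CellTiter-Glo, and concentration-effect curves were then fitted and categorized.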
IL1B secr inh = qHTS for Inhibitors of Inflammasome Signaling: IL-1-beta AlphaLISA Primary Screen. actives 4.7% (n = 360,000). THP-1 LPS/ATP IL-1B secretion, AlphaLISA, 16 h; active compounds read low. AID 743279, 2014. activity change, % at 57.5 µM; in the data active = activity change below about -50%; inconclusive = mostly about -30% to -49%
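THP-1 cells pretreated 1 hr with compounds (up to 57.5 uM final), then stimulated with LPS (250 ng/mL final) plus ATP (1.25 mM final); secreted IL-1B measured by AlphaLISA after 16 hr, decreased signal indicating inhibition.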
DT40 TDP1 no CPT = qHTS for Inhibitors of human tyrosyl-DNA phosphodiesterase 1 (TDP1): qHTS in cells in absence of CPT; DT40 Tdp1-/- hTDP1 cells, no CPT, ATP luminescence, 48 h; Potency, µM (top dose mostly 46.2 µM), for inactives: at the top dose activity change, negative = growth inhibition, usual class: inhibitors; actives 15% (n = 420,000); also: potency is read from the fitted curve at half-maximal effect; nearly all actives have a fitted effect of over 55% in size
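DT40 Tdp1-/-;hTDP1 cells, no CPT (DMSO vehicle only), 400 cells/well; compounds pin-transferred; ≥48 hr, 37 °C; CellTiter-Glo 30 min RT dark, luminescence read.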
TDP1 cell CPT = qHTS for Inhibitors of human tyrosyl-DNA phosphodiesterase 1 (TDP1): qHTS in cells in presence of CPT. chicken DT40 Tdp1-/-;hTDP1 cells + 20 nM CPT, ATP luminescence, 48 h. Potency, µM (titrated, usually from 46.2 µM), for inactives: top-dose activity change, negative = growth inhibition, actives largely listed as inhibitors. actives 12% (n = 420,000). AID 686979, 2013; also: potency is read from the fitted curve at half-maximal effect; nearly all actives have a fitted effect of over 55% in size
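Cell growth measured by CellTiter-Glo luminescence after a minimum 48 h, 37 C compound exposure with 20 nM CPT in Tdp1-knockout DT40 cells stably expressing hTDP1, seeded 400/well; qHTS titration format.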
The depositor's hits bear a star; ? = inconclusive; . = no result given; [ ] = another dose, or the depositor's remark. Only some compounds are listed: those with a hit (about 19% of all), similar ones and a draw of the others. Unless noted, calls follow the shape of the dose curve; as a rule, active = well fitted curve in the direction sought with a large enough effect; inconclusive = small, poorly fitted or top-dose-only effect, or another doubt; inactive = no such curve, though single readings can be large; an effect the other way counts as inactive or inconclusive. Unless noted, % is scaled to controls: 0 for no effect and ±100 for the full control effect.

SMILES | HT1080 IDH1KD tx | HT1080-NT tox | IL1B secr inh | DT40 TDP1 no CPT | TDP1 cell CPT
COc1cccc(C(C)(O)c2nc(-c3ccccc3OC)cs2)c1 (configuration not stated) | -23% | -9% | 0 | -93% | ?
CCOC(=O)c1[nH]c(C(=O)O)c(CCN(CC)CC)c1C | 0% | 22% | 8 | -10% | -1%
Cc1ccc[n+](-c2[nH]c(=O)sc2/C=N/NC(=O)c2ccccc2[O-])c1 | -1% | 1% | 0 | -21% | -6%
Cc1ccccc1NC(=O)c1sc2nc(N3CCOCC3)c3c(c2c1N)CCCC3 | 1% | 5% | -15 | 7.3µM* | ?
COc1cccc(CNc2nc3cc(-c4cccc(Cl)c4)sc3c(=O)n2C)c1 | 5% | -3% | 30 | -12% | -29%
C[N+](C)(C)c1ccc(/C=C/c2ccnc3ccccc23)cc1 | . | . | . | 0.63µM* | 0.79µM*
COc1ccc(NC(=O)N2CCc3c(sc4c3CCCC4)C2c2ccccc2OC)cc1 (configuration not stated) | . | . | . | 13µM* | 16µM*
O=C(Nc1cccc2ncccc12)c1ccc(-c2ccc(Br)cc2)o1 | ? | ? | 59 | 23µM* | 18µM*
COc1ccc2[nH]cc(C(=O)CN3CCCC(C)C3)c2c1 (configuration not stated) | 0% | 4% | 4 | -21% | -24%
Cc1noc(C)c1S(=O)(=O)Nc1ccc2c(c1)C(=O)N([C@H](C)CO)C[C@H](C)[C@H](CN(C)S(=O)(=O)c1ccc(Cl)cc1)OCCCC[C@@H](C)O2 | ? | -12% | -3 | ? | ?
CCc1ccc(C(=O)NNC(=O)CN2C(=O)NC3(CCCC3)C2=O)cc1 | 2% | 0% | 8 | -13% | -17%
Cc1sc2ncnc(SCC(=O)N3CCN(C(=O)c4ccco4)CC3)c2c1C | 5%[9.24 µM] | . | -54* | . | .
Clc1cccc(OCCCN2CCCC2)c1Cl | -13% | 0% | -13 | ? | -25%
COc1ccc(N2CCN(C(CNC(=O)c3ccc(C)cc3)c3ccc4c(c3)OCO4)CC2)cc1 (configuration not stated) | . | . | . | 5.8µM* | 8.2µM*
Cc1cn2cc(CNC(=O)CN3Cc4ccccc4OC(c4ccccc4F)C3)nc2s1 (configuration not stated) | . | . | . | ? | -5%
Cc1nc2c(o1)C(=O)c1ccccc1C2=Nc1ccccc1 | 2.9µM* | 5.8µM* | -100* | 2.1µM* | 2.3µM*
COc1cccc(-c2cc(NC=O)c3ncc(-c4ccc(F)c(Cl)c4)n3c2)c1 | -2% | -6% | ? | ? | ?
CCOc1ccccc1NC(=O)CC(c1ccc(F)cc1)N1Cc2ccccc2C1=O (configuration not stated) | . | . | . | 16µM* | 16µM*
COc1cc(C)ccc1OCc1cc(C(=O)N(Cc2c(C)nn(C)c2C)C2CC2)no1 | 1% | 1% | -2 | 16µM* | ?
CN(C)Cc1ccccc1-c1nc(N(C)C)c2ccccc2n1 | . | . | . | ? | 12µM*
O=C(NC(Cc1ccccc1)C(=O)NCc1ccccn1)c1ccco1 (configuration not stated) | -4% | -5% | 19 | 3% | -2%
COC(=O)[C@@]12C[C@@H](CC(=O)NCc3cccc4ccccc34)C(=O)N(Cc3ccccc3)C1=CCC(C)(C)C2 | ? | ? | -61* | ? | ?
CCN(CC)CCC(c1cc(OC)c(OC)c(OC)c1)c1c(O)cc(OC)cc1OC (configuration not stated) | 0% | 0% | 21 | ? | ?
C=C(C)C(=O)N1CC2(CC(c3cccc(NC(=O)CCCCC)c3)=NO2)C[C@H]1C(N)=O (some centres not stated) | 2% | 14% | 4 | -17% | 20%
C[C@@H]1CN([C@H](C)CO)C(=O)c2cccc(NC(=O)Nc3ccc(C(F)(F)F)cc3)c2O[C@H]1CN(C)S(=O)(=O)c1cccs1 | ? | ? | -55* | 16µM* | 8.2µM*
SMILES | HT1080 IDH1KD tx | HT1080-NT tox | IL1B secr inh | DT40 TDP1 no CPT | TDP1 cell CPT
N=c1n(CCOc2ccccc2)c2ccccc2n1CCN1CCOCC1 | -6% | -1% | -19 | -5% | -3%
COCOc1cccc(CN2CCC2(C)C(=O)Nc2ccc(OC)c(OC)c2)c1 (configuration not stated) | 20% | -10% | -8 | 23µM* | 16µM*
COc1cc2ncnc(N3CCN(C(=O)Nc4ccc(Oc5ccccc5)cc4)CC3)c2cc1OC | . | . | . | 11µM* | 11µM*
CC1C/C(=C/c2ccccn2)C(=O)/C(=C/c2ccccn2)C1 (configuration not stated) | 0.58µM* | 0.65µM* | -54* | 0.52µM* | 0.52µM*
C[C@H](CO)N1C[C@H](C)[C@@H](CN(C)C(=O)Nc2ccc(F)cc2)Oc2ccc(NS(C)(=O)=O)cc2C1=O | 7% | 0% | -5 | 8% | -5%
Cc1cc(Cl)nc2ccc(Cc3ccc4nc(Cl)cc(C)c4c3)cc12 | -2% | -1% | 22 | ? | ?
CCOC(=O)C1=NNC(C(=O)c2ccccc2)C1c1ccc(C)cc1 (configuration not stated) | 1% | 10% | 7 | -22% | -15%
CCN(CC)CCCNC(=O)CSc1nc2nc(C)c(Cc3c(F)cccc3Cl)c(C)n2n1 | . | . | . | 6.5µM* | ?
Cc1cc(Cl)cc(C)c1OCC(=O)N1CCN(c2ncccn2)CC1 | -1% | -13% | 11 | ? | ?
CC(C)(C)CC(=O)N1CCC(c2nc3c(nnn3Cc3c(F)cccc3Cl)c(=O)[nH]2)CC1 | -14% | -16% | -14 | ? | 16µM*
